# Pf growth 96h – inhibits malaria parasite growth, 96 h; Potency, µM (titrated, usually from 28.7 µM), for the others: at the top dose activity change, negative = inhibition, actives largely listed as inhibitors; P. falciparum luciferase reporter growth, 96 h; 6.9% of 320,000 active; note: % is set by controls: 0 for no effect and ±100 for the full control effect
#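 Plates of compound plus infected erythrocytes (2% hematocrit, 0.05% parasitemia final) incubate 96 hours, 37 C, 5% CO2. Detection reagent added; reduced luminescence from the parasites' luciferase reporter flags inhibition.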
# Pf growth 48h – inhibits P. falciparum growth in the first generation, 48 h; 5.9% of 310,000 active; Potency, µM (highest dose often 28.7 µM), for the others: at the top dose activity change, negative = inhibition, hits mostly inhibitors; P. falciparum luciferase growth in erythrocytes, 48 h; note: % is set by controls: 0 for no effect and ±100 for the full control effect
#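 Luciferase-expressing P. falciparum in infected erythrocytes (2% hematocrit, 0.1% parasitemia final) in RPMI 1640/0.5% Albumax were exposed to compound for 48 hours at 37 C, 5% CO2; growth read as luminescence.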
# AMA1 RON2 block – AMA1-RON2 (P. falciparum) interaction inhibition | AlphaScreen AMA1-biotinylated RON2 peptide binding | Potency, µM (doses to about 58.2 µM), for the others: top-dose activity change, negative = inhibition, hits mostly inhibitors | 0.2% of 360,000 active | AID 720542;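 note: 0% = vehicle wells and -100% = peptide control; nearly all actives have a fitted effect of over 45% in size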
#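 AMA1 (3D7) with his tag at 25 nM final met compounds first, then biotinylated RON2 peptide at 25 nM; detection used donor plus acceptor beads, 10 µg/mL apiece, read by AlphaScreen after 30 min at room temperature.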
# SARS PLP yeast – SARS-CoV PLP inhibition in yeast. S. cerevisiae expressing SARS-CoV PLpro, growth rescue. Potency, µM (series often up to 32.9 µM), for the others: at the top dose activity, positive = growth rescue, actives largely listed as activators. 0.19% of 330,000 active; calls by dose curve; note: 0% is about no effect; nearly all actives have a fitted effect of over 55% in size
# Active calls of the source: *; ? = inconclusive; . = no result shown; ! = repeats disagree; [ ] = another dose, or the depositor's remark. In the library only some 9.4% were active in any assay of this set; here they are far more common. Unless noted, calls come from the whole dose curve; as a rule, active = well fitted curve in the direction sought with a large enough effect; inconclusive = small, poorly fitted or top-dose-only effect, or another doubt; inactive = no such curve, though single readings can be large; an effect the other way counts as inactive or inconclusive. Potency is the fitted concentration of half-maximal effect.
SMILES,Pf growth 96h,Pf growth 48h,AMA1 RON2 block,SARS PLP yeast
CCOc1ccc(S(=O)(=O)n2ccc(C)n2)c2ccccc12,?,10µM*,-11%,2%
CCOc1ccc(-n2nc(C(=O)N3CCN(CC)CC3)c3ccccc3c2=O)cc1,?,4.1µM*,3%,-23%
CCC(C)(C)NC(=O)Cn1c(-c2ccccc2)cc(C(C)=O)c1C,?,-17%,-5%,0%
COc1ccc(C(=O)Nc2ccc3nc(N4CCN(C)CC4)cc(C)c3c2)c(OC)c1,30%,7.4µM*,-2%,-1%
Cn1cccc1-c1nc2ccc(NC(=O)c3cccs3)cc2[nH]1,12µM*,1%,-12%,-11%
COC(=O)c1cc(OC)c(OC)cc1NC(=S)Nc1cc(Cl)ccc1OC,?,-8%,88%,11%
CCOC(=O)c1ccc(NC(=S)N(CCCN2CCN(C)CC2)Cc2cccs2)cc1,45%,?,-8%,0%
CC(C)CNC(=O)C1CCN(c2ccc(S(=O)(=O)N3CCOCC3)cc2)CC1,.,7.4µM*,4%,-1%
COc1ccc(-c2csc3nc(C)nc(N4CCC(C)CC4)c23)cc1OC,-22%,-6%,?,2%
COc1ccc(C2C(C#N)=C(SCC(=O)Nc3ccc(C)cc3)NC3=C2C(=O)CC(C)(C)C3)cc1 (stereo not drawn),?,13µM*,1%,8%
Cc1ccc(S(=O)(=O)NCCCNC(=O)c2ccccc2)cc1,-7%,3%,-5%,4%
O=C(NCc1ccccc1)c1cccnc1,-3%,10%,-3%,-2%
CC(=O)Oc1cccc2c1C(=O)c1c(OC(C)=O)cc(C(=O)O)cc1C2=O,0%,3%,4%,14%
C=CCn1cc(CN2CCC(C(=O)Nc3cccc(-c4cccc(F)c4)c3)CC2)c(C)n1,?,15µM*,-6%,6%
Cc1cccc(-n2c(SCC(=O)N3CC(=O)Nc4ccccc43)nc3ccccc3c2=O)c1C,3.7µM*,?,-19%,11%
C=CCn1c(C)cc(C(=O)COc2ccc(N(C)S(=O)(=O)c3ccc(NC(C)=O)cc3)cc2)c1C,.,.,-7%,-1%
O=C(C[n+]1cccc(CNC(=O)c2ccc(OC(F)F)cc2)c1)Nc1ccccc1Cl,?,13µM*,-12%,-12%
CC(C)(C)NNC(=S)Nc1cccc(C(F)(F)F)c1,?,-21%,70%,0%
COc1ccc(Cl)cc1NC(=O)CN(C)C(=O)c1cn(-c2ccccc2)nc1-c1cccnc1,10µM*,?,-6%,1%
O=C(O)CSc1nc2sc3c(c2c(=O)n1-c1ccccc1)CCC3,3%,5%,-20%,2%
O=C1C=C(c2ccccc2)C[C@H](c2cccs2)[C@H]1n1nnc([N+](=O)[O-])n1,8.3µM*,1.9µM*,-1%[2.32 µM],-99%
CN(C)S(=O)(=O)c1cccc(NC(=O)CNCc2ccccn2)c1,-9%,-8%,-2%,0%
CCOc1ccc(OC(=O)C(CCS(C)(=O)=O)N2C(=O)c3ccccc3C2=O)cc1 (stereo not drawn),-9%,.,13%,2%
CCOC(=O)C1=C(COC(=O)/C=C/c2ccc(Cl)cc2)NC(=O)NC1C (stereo not drawn),25%,4%,-10%,0%
COc1ccc(CC2(CO)CCN(S(=O)(=O)N(C)C)CC2)cc1,5.9µM*,25%,4%,0%
SMILES,Pf growth 96h,Pf growth 48h,AMA1 RON2 block,SARS PLP yeast
CCn1c(CNC(=O)c2cccs2)nnc1SCC(=O)Nc1ccc(Cl)cc1,9.3µM*,10µM*,1%,1%
CO/N=C/c1c(-c2ccccc2)nn(C)c1Cl,-7%,427%,0%,2%
COc1cccc(C(C(=O)NC2CCCC2)N(C(=O)c2ccco2)c2ccccc2F)c1OC (stereo not drawn),31%,8.3µM*,-9%,-3%
CCOC(=O)Cc1csc(NC(=O)CCN2C(=O)c3cccc([N+](=O)[O-])c3C2=O)n1,13µM*,9%,5%,2%
Cc1ccc(N(CCC#N)C(=O)CCl)cc1C,?,9.3µM*,-5%,-3%
CC(=O)Nc1ccc(C(=O)N2CCCCC2c2cc(C(=O)Nc3cccc4c3CCCC4)no2)cc1 (stereo not drawn),.,.,-2%,.
Cc1cccc(Nc2n[nH]c(C)c2[N+](=O)[O-])c1,3%,132%,-6%,-22%
Cn1cc(/C=C2/SC(=O)N(c3ccccc3)C2=O)c2ccccc21,154%,53%,-6%,2%
Cc1ccc(OCC(=O)N2N=C(C(F)(F)F)CC2(O)C(C)(C)C)cc1C (stereo not drawn),?,.,14%,-23%

# High-throughput results deposited in PubChem BioAssay by National Center for Advancing Translational Sciences (NCATS).
